Legend:
Experiment in all cases: PBM binding z-score (relative to random genomic background probes); higher = stronger binding; sequences stand for … in GC…GCGATTGACAGCGTAGAATGAAGG
[1] = system: RARb homodimer (NR concentration 270 nM)
How it was run: (§1)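 Regression normalization was applied to scanned fluorescence from custom Agilent 4×180K protein-binding microarrays. Before scanning, arrays were incubated 1 h with ligand-free nuclear receptor dimers, and binding was detected with antibodies against each partner (one per run). Binding z-scores use the random background probes as reference.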

[2] = system: RARg:RXRa (NR concentration 270 nM, RXRa partner concentration 90 nM)
How it was run: as §1

[3] = system: RARg homodimer (NR concentration 270 nM)
How it was run: as §1

[4] = system: RXRa DBDmut IVT, anti-RXR (DBD mutation: RXRa K156A/R161A, NR concentration 90 nM)
How it was run: as §1

[5] = system: RXRa homodimer (NR concentration 180 nM)
How it was run: as §1

[6] = system: THRa:RXRa (NR concentration 90 nM, RXRa partner concentration 90 nM)
How it was run: as §1

[7] = system: THRa homodimer (NR concentration 90 nM)
How it was run: as §1

[8] = system: VDR homodimer (NR concentration 270 nM)
How it was run: as §1

Sequence | PBM binding z-score [1] | PBM binding z-score [2] | PBM binding z-score [3] | PBM binding z-score [4] | PBM binding z-score [5] | PBM binding z-score [6] | PBM binding z-score [7] | PBM binding z-score [8]
ATACCAAGGGGATCGTGAGGTCGTTGATACTAAC | 1.03 | 0.522 | 0.278 | 0.533 | 0.933 | 2.89 | 1.66 | 2.27
GCTGCTAGGTCAAGTGATGGTCAGCTAAAGCTCG | 3.68 | 4.85 | 5.33 | 1.6 | 2.93 | 2.85 | 0.545 | -0.211
CGGACTAGGTCAAGGACAGTGAATCTCCGCACGC | 2.94 | 3.54 | 4.28 | 1.29 | 2.33 | 2.8 | 2.06 | -0.118
ATACCAAGGTGATCGTGAGGTCGTTTATACTAAC | 1.98 | 2.29 | 1.01 | 1.06 | 1.36 | 3.56 | 2.59 | 3.5
CGACCTAGGTCATCCAGGACAGTGAATACATTGA | 3.41 | 4.75 | 4.97 | 2.6 | 3.37 | 4 | 2.18 | 2.5
CGTCAAAGTTCAAGGTAACGTAACAGAAAGCAGC | 3.92 | 5.25 | 5.88 | 4.03 | 4.58 | 3 | 1.32 | 3.12
CAAACTAGGTCATGGTCAAAGTCGGTTTGTGCCA | 3.44 | 3.83 | 4.77 | 1.45 | 3.08 | 3.04 | 1.5 | 1.15
TCTATTACTTGAAGGGCAACCGACGAGTCCGTTT | 1.51 | 0.815 | 0.75 | 1.72 | 0.98 | 0.289 | 0.362 | 1.46
TCTATTAGTTGATTAGGGGAACCGAAACAGCGGA | 0.155 | 0.431 | 0.32 | 1.67 | 0.729 | 0.257 | 0.319 | 0.458
CCTGCTAGGTCATGGTCAGCTATTCTACAGTATG | 3.14 | 3.88 | 4.48 | 2.05 | 2.65 | 2.93 | 1.28 | 0.248
CGTCCAAGGTCAAAGGTCAGTGACGAGATGACGG | 5.47 | 8.79 | 8.22 | 3.93 | 10.5 | 4.85 | 2.69 | 3.54
CGAACTAGGTCATGGACAGTGAATCTCCGCACGC | 2.85 | 3.94 | 4.35 | 1.84 | 3.21 | 2.94 | 1.16 | 0.367
TATACAGGGTCAAAGGCCAGAGCACGAATGTCGA | 3.57 | 5.66 | 5.23 | 3.1 | 6.87 | 3.46 | 0.672 | 2.9
ATAGCAAGGTGATCGTGAGGTCGTTGATACTAAC | 1.29 | 2.12 | 0.811 | 0.231 | 1.31 | 3.2 | 1.8 | 1.97
CCTACTGGGCCACGAAAGGTCATTTATTCAGTGA | 4.32 | 4.41 | 4.2 | 0.751 | 4.96 | 3.5 | 0.944 | 2.76
CCTACTGGGCCATCAGGTCATGGATATCAACGTT | 2.95 | 2.25 | 2.22 | -0.124 | 1.66 | 3.47 | 3.47 | 0.959
TAGCCTAGGTCATGCGGGCCACTATAGTGTCGGC | 2.97 | 4.13 | 4.41 | 0.662 | 3.23 | 3.15 | 0.932 | 1.08

Sequence | PBM binding z-score [1] | PBM binding z-score [2] | PBM binding z-score [3] | PBM binding z-score [4] | PBM binding z-score [5] | PBM binding z-score [6] | PBM binding z-score [7] | PBM binding z-score [8]
CCTCCTGGGCCACGAAAGGTCATTGATTCAGTGA | 4.56 | 4.7 | 4.3 | 0.0691 | 4.89 | 3.84 | 0.846 | 2.04
CGAACTAGGTCATTAACAGGACAGTGAATAGTAA | 2.34 | 4.13 | 4.05 | 2.35 | 2.29 | 2.76 | 0.884 | 1.15
CCGACTAGGGCATAAGGTTACCATAAGCCAGCCC | 1.76 | 2.19 | 1.34 | -0.152 | 1.35 | 2.17 | 1.08 | -0.17
CGTCAAAGTTCAACCAAGGTAACGTAAAGCACGC | 4.13 | 5.85 | 6.21 | 4.5 | 4.98 | 5.14 | 1.18 | 4.3
ATCGAAAGGGCGAAGGTGAGTATACCCACCCGAA | 1.17 | 1.63 | 1.2 | -0.634 | 1.59 | 0.3 | -0.75 | -0.263
CCATACAGGTGAAAGGTAACTCAGTCTGGTACGC | 0.92 | 1.41 | 0.917 | 0.261 | 2.32 | 1.08 | 0.069 | -0.101
ATCTCTAGGTAAGACTCAGATCAGTGAAGAACGC | -0.0502 | 0.253 | 0.295 | 0.0225 | 0.0293 | 0.242 | 0.333 | 0.414
TCTGCTAGGTCAACGGTGGTCAGCTAATCTGCTA | 3.48 | 4.11 | 4.99 | 1.01 | 2.54 | 3.46 | 0.796 | -0.606
TGAATGAAGTTATAAGATCAGGGAACGTTGCAAA | -0.946 | -0.0858 | -0.101 | -0.953 | -0.319 | -0.471 | -0.931 | -0.524
TCGAGTAGGTTACCAATGGGGCAGTCAGCTTTCT | 0.628 | 1.29 | 0.257 | 0.0356 | 0.404 | -0.0981 | -1.12 | -1.05
TCCAGCAGGCCAGAGGGTCACTCAAGAGGTACGG | 2.93 | 2.61 | 1.71 | 0.301 | 2.29 | 1.7 | -0.473 | 0.227
CGTCCAAGGTCAAAGTCAGTGAAAGAGACTCGAA | 3.32 | 5.86 | 6.34 | 3.91 | 5.95 | 3.5 | 1.72 | 2.46
TCTAGTTGGTCAAAGGTCACTCACTCGAAATGCG | 4.78 | 6.5 | 6 | 2.11 | 7.54 | 3.86 | 2.1 | 3.03
CGAACTAGGTCATTGACAGGATAGTGAATAGTAA | 2.38 | 3.62 | 3.86 | 2.34 | 2.55 | 2.57 | 0.521 | 0.957
ATATCAAGGTGATCGTGAGGTCGTTGATACTAAC | 1.5 | 2.42 | 1.24 | 0.829 | 1.61 | 3.46 | 2.27 | 2.79
TCTAGTTGGTCAAACGTCACACACTCGAAATGCG | 0.78 | 0.926 | 0.831 | 1.2 | 1.04 | 0.288 | 0.167 | 0.2
GCATACAGGTGAAACGCAGGTAACTCAGGGTGGC | 0.299 | 1.03 | 0.276 | -0.217 | 0.854 | 1.42 | -0.151 | -0.463

From the supplement of paper PMC6555819
